# High-throughput results (PubChem BioAssay)
# Shown are actives, neighbours in structure and some others; about 2.8% of the full set was active somewhere.
# PI5P4K alpha inh: PI5P4K alpha (human) kinase inhibition; max response, %; actives 1.2% (n = 330,000); PI5P4Kalpha enzyme, ADP-Glo luminescence, 60 min; stronger effect = lower value; AID 652105; active = max response of -50% or lower; inconclusive = between -30% and -50%; inactive = -30% or higher; note: value at the top dose of about 77 µM; % is set by controls: 0 for no effect and ±100 for the full control effect
#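 Single end-point luminescence (ADP-Glo) quantified ADP from PI5P4Kalpha turnover; ATP 5 microM final, 1 h at RT, 0.1% CHAPS and 0.28 mM EGTA in HEPES pH 7.4.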
# POLI inh: DNA polymerase iota (human) inhibition | Q9UNA4 | Pol iota fluorescent replication assay, 10 min | Potency, µM (top dose mostly 115 µM), for the others: at the top dose activity, negative = inhibition, most hits filed as inhibitors | actives 1% (n = 390,000); note: potency is the fitted concentration of half-maximal effect
#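 Pol iota at 10 nM preincubated 15 min with compounds at room temperature; reaction started with fluorescent substrate, 50 nM final. Fluorescence read kinetically at 0 and 10 min; buffer-only wells as negative control.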
# WRN helicase inh: blocks human WRN helicase; Q14191; WRN helicase unwinding, fluorescent forked duplex, kinetic; Potency, µM (series often up to 114 µM), for the others: top-dose activity change, negative = inhibition, most hits filed as inhibitors; actives 0.46% (n = 360,000); note: potency is the fitted concentration of half-maximal effect; % is set by controls: 0 for no effect and ±100 for the full control effect; nearly all actives have a fitted effect of over 55% in size
#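 Fluorescence dequenching readout, ex 525 nm/em 598 nm, kinetic mode: forked duplex DNA (100 nM final) with adjacent fluorophore and quencher unwound by WRN (20 nM final) with 2 mM ATP. Compound preincubation 15 min, room temperature.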
# Pol beta inh: inhibitors of human DNA polymerase beta; Potency, µM (top dose mostly 114 µM), for the others: top-dose activity change, negative = inhibition, hits mostly inhibitors; P06746; Pol beta primer extension/strand displacement, fluorescence kinetic; AID 485314; actives 1.3% (n = 340,000); note: potency is the fitted concentration of half-maximal effect; % is set by controls: 0 for no effect and ±100 for the full control effect
#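 Preincubation: enzyme (10 nM) with compound, 15 min, RT. Reaction: substrate added to 50 nM final. Reads: 0 and 10 min. Analysis: normalized, Hill fit.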
# Pol eta inh: blocks human DNA polymerase eta activity | recombinant Pol eta, fluorescent DNA replication assay | Potency, µM (titrated, usually from 114 µM), without a hit: at the top dose activity change, negative = inhibition, hits mostly inhibitors | actives 1.2% (n = 390,000) | AID 588591; note: potency is the fitted concentration of half-maximal effect; % is set by controls: 0 for no effect and ±100 for the full control effect
#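 Pol eta at 10 nM preincubated with compounds 15 min at room temperature; reaction started with fluorescent substrate (50 nM final) and read kinetically at 0 and 10 min.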
# POLK inh: blocks human DNA polymerase kappa activity; Q9UBT6; purified Pol kappa, fluorescent DNA synthesis assay, 10 min; Potency, µM (titrated, usually from 107 µM), for inactives: top-dose activity, negative = inhibition, hits mostly inhibitors; actives 0.53% (n = 400,000); AID 588579; note: potency is the fitted concentration of half-maximal effect; % is set by controls: 0 for no effect and ±100 for the full control effect
# Target sequence (Q9UBT6 whole entry, looked up): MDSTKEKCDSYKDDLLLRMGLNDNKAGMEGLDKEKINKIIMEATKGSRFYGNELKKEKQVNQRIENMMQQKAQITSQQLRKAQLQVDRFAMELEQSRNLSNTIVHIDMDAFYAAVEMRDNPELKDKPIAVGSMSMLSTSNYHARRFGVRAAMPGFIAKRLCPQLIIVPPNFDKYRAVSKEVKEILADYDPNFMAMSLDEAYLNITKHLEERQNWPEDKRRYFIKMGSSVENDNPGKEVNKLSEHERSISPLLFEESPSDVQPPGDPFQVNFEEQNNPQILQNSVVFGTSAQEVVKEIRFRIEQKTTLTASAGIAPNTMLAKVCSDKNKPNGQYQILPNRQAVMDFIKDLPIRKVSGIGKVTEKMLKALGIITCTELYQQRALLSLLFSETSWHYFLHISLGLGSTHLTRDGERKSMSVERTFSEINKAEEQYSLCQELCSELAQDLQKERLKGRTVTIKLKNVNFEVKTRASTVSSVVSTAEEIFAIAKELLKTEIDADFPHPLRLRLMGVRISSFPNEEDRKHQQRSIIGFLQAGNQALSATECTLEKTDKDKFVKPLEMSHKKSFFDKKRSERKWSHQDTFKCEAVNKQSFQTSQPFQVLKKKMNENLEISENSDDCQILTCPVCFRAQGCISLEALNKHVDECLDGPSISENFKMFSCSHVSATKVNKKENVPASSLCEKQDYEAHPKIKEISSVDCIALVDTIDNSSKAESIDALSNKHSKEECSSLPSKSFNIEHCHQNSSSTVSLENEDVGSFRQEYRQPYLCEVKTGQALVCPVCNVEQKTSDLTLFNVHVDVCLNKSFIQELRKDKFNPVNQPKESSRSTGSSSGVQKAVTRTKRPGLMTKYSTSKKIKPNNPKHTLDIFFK
#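 Fluorescent qHTS in 1536-well format: enzyme (10 nM) and compound sat 15 min at room temperature before 50 nM substrate (final) was added. Signal taken at 0 and 10 min; no-enzyme buffer wells were negative controls.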
# ADP-Glo interf: interferes with ADP-Glo detection without enzyme present; shares compounds with PI5P4K alpha inh; ADP-Glo detection counter-screen, luciferase luminescence, no enzyme; Potency, µM (series often up to 76.9 µM), without a hit: top-dose activity change, negative = inhibition, usual class: inhibitors; 1,100 tested, under 10 active
# * = called active by the depositor; i = inactive; ? = inconclusive; . = no result given; [ ] = dose if it differs, or a comment. Unless noted, calls come from the whole dose curve; as a rule, active = well fitted curve in the direction sought with a large enough effect; inconclusive = small, poorly fitted or top-dose-only effect, or another doubt; inactive = no such curve, though single readings can be large; an effect the other way counts as inactive or inconclusive.
SMILES,PI5P4K alpha inh,POLI inh,WRN helicase inh,Pol beta inh,Pol eta inh,POLK inh,ADP-Glo interf
O=C(O)c1sccc1NC(=O)c1c(Cl)cccc1Cl,-55*,?,2%,2%,-16%,-8%,2%
Cc1ccc([N+](=O)[O-])cc1Nc1nc(N2CCOCC2)nc(N2CCOCC2)n1,-74*,?,-17%,0%,-98%,?,-3%
CC(C)C(NS(=O)(=O)c1ccccc1)C(=O)NC1CCCC1 (stereo unspecified),0,?,4%,56%,-2%,10%,.
O=c1cc(-c2ccncc2)oc2c1ccc1ccccc12,8,56%,3%[11.6 µM],?,-5%,-6%,.
C#CCOc1c(Cl)cc(/C=C2/C(=O)ON=C2C)cc1OC,0,104%,-16%,-16%,-16%,-7%,.
S=C(NCc1ccccc1)N1CCc2ccccc2C1,-93*,120%,-5%,12%,-20%,1%,6%
O=C(NCc1ccccn1)C1Nc2ccc(C(F)(F)F)cc2C2C=CCC12 (stereo unspecified),?,?,-5%,.,-14%,-15%,.
CCOC(=O)c1c(S(=O)(=O)NCC(=O)Nc2ccc(F)cc2F)c(C)n(C)c1C,7,4%,-7%,-1%,-3%,-10%,.
Cc1c(C(=O)N2CCN(C(=O)c3ccccc3)CC2)oc2ccc(F)cc12,-54*,-4%,-18%,.,?,-23%,3%
Cc1nnc(SCC(=O)N2N=C(c3ccc(Cl)cc3)CC2c2ccco2)[nH]c1=O (stereo unspecified),-64*,?,?,20µM*,?,50µM*,1%
COCCN(CC(=O)NCC1CCCO1)C(=O)CCC(=O)Nc1ccccn1 (stereo unspecified),-51*,-14%,-27%,30%,-10%,-15%,1%
CN(C)C(=O)c1ccc(/C=C/c2ccnc3ccccc23)cc1,.,4%,.,.,.,-23%,.
CC(CC(=O)Nc1ncc([N+](=O)[O-])s1)c1ccccc1 (stereo unspecified),-28,17%,-13%,-9%,2%,-20%,.
COc1cc(NC(=O)CN2C(=O)c3ccccc3Sc3ccc(C(=O)N4CCCC4)cc32)cc(OC)c1,.,?,.,?,?,0%[60.1 µM],.
COc1ccccc1Cc1c(-c2ccco2)nc2cc(C)c(Br)c(C)n12,-64*,.,-21%,.,.,.,-1%
CCOC(=O)N1CCN(C(=O)CCS(=O)(=O)c2ccc3c(c2)CCN3C(=O)CC)CC1,?,11%,9%,-3%,-10%,10%,-2%
O=[N+]([O-])c1ccc2c(c1)/C(=C/c1ccc(C=S)cc1)C=C2,.,10%,.,.,.,-23%,.
N#Cc1c(SCC(=O)Nc2cccc(C(F)(F)F)c2)sc2c(O)cc(=O)[nH]c12,-103*,?,?,44%,20µM*,25µM*,-1%
Cn1c(=O)c2c(-c3ccccc3)n(-c3cccc(O)c3)cc2n(C)c1=O,-50*,.,-4%,.,.,.,-1%
O=C(O)COn1c(-c2ccccc2)nc2ccc(Cl)cc21,-4,15%,1%,-2%,-13%,-9%,.
O=c1oc2ccccc2cc1-c1csc(Nc2nc3c(F)cccc3s2)n1,-55*,3%,-24%,20%,?,-2%,-5%
CC1=C(C(=O)Nc2cccc(Cl)c2C)C2(CCCCCC2)OC1=O,.,-5%,.,-18%,-13%,-5%,.
C=C(c1ccc2ccccc2n1)c1cccs1,.,75%,.,.,.,-22%,.
Cc1cc(C)c(S(=O)(=O)/N=C2\C=C(NS(=O)(=O)c3ccccc3)C(=O)c3ccccc32)c(C)c1,-23,?,-9%,27%,-24%,1%,.
C/C(CCc1ccc2c(c1)OCO2)=N\NC(=O)c1ccccc1Br,1,24%,-3%,1%,-3%,-17%,.
SMILES,PI5P4K alpha inh,POLI inh,WRN helicase inh,Pol beta inh,Pol eta inh,POLK inh,ADP-Glo interf
COc1ccc(N2CC(O)=C(c3nc(-c4ccccc4)cs3)C2=N)cc1,-53*,?,-2%,15%,12%,5%,-2%
Cn1c(=O)oc2cc(S(=O)(=O)NCCC(=O)Nc3ccc4c(c3)OCCO4)ccc21,.,?,-14%,-3%,-27%,-30%,.
O=C(Nc1cccc(Cl)c1)Nc1nnc(-c2ccncc2)s1,-60*,?,-11%,40µM*,?,-10%,-5%
COc1ccc2c(CC(=O)N3CCN(S(=O)(=O)c4ccc(F)cc4)CC3)coc2c1,-53*,?,-28%,.,32µM*,?,2%
Cc1ccccc1C(=O)Nc1nnc(S(=O)(=O)N(C)Cc2ccco2)s1,-15,-26%,-14%,-23%,?,?,.
O=C(CCCc1ccccc1)NCc1ccc(F)cc1,5,21%,2%,9%,-18%,-4%,.
FC(F)(F)c1ccc(Cl)c(Nc2nnc(-c3ccncc3)s2)c1,-1,.,-18%,.,.,.,.
CCOc1ccccc1NC(=O)c1c(NC(=O)CCC(=O)O)sc2c1CCCCC2,-10,?,-8%[11.6 µM],15%,?,-31%,0%
COc1ccc(NC(=O)C2c3ccccc3OCC(=O)N2Cc2cccnc2)cc1 (stereo unspecified),1,.,-1%,.,.,.,.
CN(C)S(=O)(=O)c1ccc(C(=O)Nc2cc3c(cc2C(=O)O)OCCCO3)cc1,-50*,54%,-1%,-4%,10%,-9%,0%
COc1ccc(NC(C)=O)cc1NC(=O)CSc1nc2ncccc2[nH]1,-55*,2%,?,-7%,-14%,-9%,3%
CNC(=S)N(Cc1cccs1)Cc1cc2ccc(OC)cc2[nH]c1=O,-60*,-4%,-20%,3%,?,-16%,0%
Cc1ccc(C2C=C(c3ccccc3)Nc3nc(NS(=O)(=O)c4ccccc4)nn32)cc1 (stereo unspecified),.,-2%,.,18%,?,2%,.
CN(C)S(=O)(=O)c1cccc(C(=O)OCC(=O)Nc2sccc2C(N)=O)c1,-66*,?,?,9%,20µM*,?,-4%
CCn1c(SCC(=O)Nc2ccccc2OC)nc2ccccc2c1=O,.,23%,-8%,31%,4%,-12%,.
